Assay in all cases: NCI-60 one-dose screen, 48 h (100 = growth as untreated, 0 = no growth, -100 = all killed)
Details in all cases: 10 µM unless noted

The subject of assay [1] is DU-145 prostate.
Assay [2] has as its system K-562 leukemia.
In assay [3] the test system is MALME-3M melanoma.
In assay [4] the test system is MDA-MB-231 breast.
In assay [5] the test system is RXF 393 renal.
Assay [6] concerns SF-268 CNS.
For assay [7], the system named is SF-295 CNS.
The test system of assay [8] is SF-539 CNS.
In assay [9] the test system is UACC-257 melanoma.
For assay [10], the system named is M14 melanoma.

Molecules are shown by their SMILES. About 83,000 compounds went through this panel and 20% of them were active in at least one assay; those are over-represented in the sample as a whole.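 The endpoint reported here, percent growth, reads 100 for growth as untreated, 0 for no net growth and -100 for all cells dead.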 Unmarked numbers belong to inactive results. Activity calls are given as the source filed them. How the source made its calls: active means growth percent below 10; inactive means the rest.

For `N#C/C(=C\c1ccc(-c2ccc(F)cc2)o1)c1nc(-c2ccco2)cs1`, the growth is 104% in [1]; 95.9% in assay [2]; 98.1% in assay [3]; 88.7% in assay [4]; 116% in [5]; 106% in [6]. For the same compound, the growth in [7] is 102%; in [8], 98.7%; in [9], 106%; in assay [10], 102%.
Take `CCCC1CCCCN1C(=O)OCC(C)C` (stereo not given): the growth in [1] is 104%; in assay [2], 103%; in [3] it was 107%; in assay [4], 109%; in assay [5] it was 119%; in assay [6] it was 96.1%. Also, the growth in [7] was 94.5%; in assay [8] it was 100%; in assay [9], 110%; in [10], 109%.
In the case of `O=C1/C(=C\c2ccco2)SC(=S)N1CCc1ccc(O)cc1`, the growth in [1] was 67.8%; in [2], 84.8%; in assay [3], 82%; in [4], 80.5%; in assay [5], 98.3%; in assay [6], 94.8%. Besides, the growth in assay [7] is 105%; in assay [8] it was 88.5%; in assay [9], 90.1%; in [10] it was 96%.
With `COC(=O)[C@]12CC[C@@H](C(=O)/C=C/c3cccnc3)[C@@H]1[C@H]1CC[C@@H]3[C@@]4(C)C/C(=C/c5cccnc5)C(=O)C(C)(C)[C@@H]4CC[C@@]3(C)[C@]1(C)CC2`, the growth in [1] is -67.8% (active); in assay [2] it was -21.6% (active); in assay [3] it was -95.2% (active); in [4] it was -81.3% (active); in [5], -93.6% (active); in [6], -80.8% (active). For the same compound, the growth is -98.5% (active) in assay [7], -96.5% (active) in [8], -58.9% (active) in assay [9] and -80.3% (active) in assay [10].
As for `O=C1OC(c2ccc(Cl)c(Cl)c2)=C/C1=C/c1cccc([N+](=O)[O-])c1`, the growth in assay [1] was 109%; in assay [2], 99%; in assay [3], 101%; in assay [4] it was 108%; in assay [5] it was 96.4%; in [6], 97.9%. Besides, the growth was 101% in [7], 103% in assay [8], 103% in assay [9] and 106% in assay [10].
For `O=c1[nH]c2c3ccncc3cc(-c3cccc(Cl)c3)c2c2cnccc12`, the growth is 39.5% in [1]; 75% in [2]; 69.1% in [3]; 35.1% in assay [4]; -16.5% (active) in assay [5]; 53.9% in [6]. Also, the growth in [7] is 31.4%; in [8] it was 2.59% (active); in [9], 49.5%; in [10], 55.2%.
`COc1ccc(-c2cc(=O)oc3ccc(Cl)cc23)cc1F`: the growth in [1] was 14.7%; in assay [2] it was 7.21% (active); in [3] it was 103%; in [4], 21.8%; in [5], 38.7%; in [6], 26.2%. For the same compound, the growth in assay [7] is 20.4%; in assay [8], -2.9% (active); in assay [9], 47.3%; in assay [10], 15.3%.
Consider `NCCn1cc(-c2nc(-c3c[nH]c4ncccc34)cs2)c2cc(Br)ccc21`, for which the growth was 82.3% in [1]; 19.4% in assay [2]; 95.9% in assay [3]; 56.7% in [4]; 80.5% in assay [5]; 82.8% in assay [6]. The growth was 102% in assay [7], 84.2% in assay [8], 95.5% in assay [9] and 87.7% in assay [10].
On to `Cc1ccc(-c2nn(Cc3cn(-c4cc(C)nc5ccccc45)nn3)c3ncnc(N)c23)cc1`, for which the growth is 47.8% in assay [1]; 53.2% in assay [2]; 52.5% in [3]; 33.1% in assay [4]; 27.3% in assay [5]; 35.8% in [6]. The growth in assay [7] is 66.5%; in assay [8], 74.7%; in [9], 42.5%; in assay [10], 52.7%.
Consider `CCNCCCn1c2c(c3ccc([N+](=O)[O-])cc3c1=O)C(=O)c1cc(OC)cnc1-2`, for which the growth in assay [1] was 2.6% (active); in assay [2], -3.04% (active); in [3], -61.8% (active); in [4], -32.6% (active); in assay [5] it was -85.8% (active); in [6], 1.69% (active). Also, the growth is -1.1% (active) in assay [7], -48.2% (active) in [8], -45.3% (active) in [9] and -37.1% (active) in [10].
As for `COc1cc2nc(Cl)nc(Nc3cccc(C(=O)/C=C/c4ccc(F)cc4)c3)c2cc1OC`, the growth was 85.7% in assay [1]; 7.78% (active) in assay [2]; 81.2% in assay [3]; 62.4% in assay [4]; 69.4% in assay [5]; 89.6% in [6]. Moreover, the growth was 74.1% in [7], 25.8% in [8], 102% in assay [9] and 62% in assay [10].
On to `COc1cc(NC(C)CN(CC(C)C)C(C)C)c2ncccc2c1` (stereo not given), for which the growth in [1] was 106%; in assay [2], 98.1%; in assay [3], 104%; in assay [4], 81.1%; in assay [5] it was 113%; in assay [6], 94.7%. Moreover, the growth is 110% in assay [7], 103% in [8], 99.5% in assay [9] and 102% in assay [10].
For `COc1ccc(-c2n[nH]nc2-c2cc3ccccc3s2)cc1O`, the growth was 25.1% in assay [1]; 5.55% (active) in assay [2]; 74.7% in assay [3]; -3% (active) in [4]; 16.4% in assay [5]; 37% in assay [6]. For the same compound, the growth in assay [7] is 26.9%; in assay [8], -13.4% (active); in assay [9] it was 50.2%; in assay [10], 12.4%.
In the case of `Cc1ccsc1-c1ccc2c(c1)COC2(CCCN(C)C)c1ccc(F)cc1` (stereo not given), the growth is 60% in [1]; 1.22% (active) in [2]; -14% (active) in assay [3]; 51.1% in assay [4]; 28.2% in assay [5]; 65.2% in assay [6]. Also, the growth in assay [7] was 57.1%; in [8], 67%; in assay [9], -10.5% (active); in assay [10], -57.5% (active).
`COc1ccc(-c2cc(-c3cccs3)n(N=O)c(=O)c2C#N)cc1`: the growth was 119% in [1]; 34.3% in [2]; 127% in assay [3]; 100% in assay [4]; 96.3% in assay [5]; 110% in assay [6]. The growth in [7] is 102%; in assay [8], 96.5%; in assay [9], 101%; in [10], 116%.
Take `Cc1csc(Nc2nc(-c3cccc(Br)c3)nc(C(Cl)(Cl)Cl)n2)n1`: the growth in [1] was -5.72% (active); in assay [2] it was 84%; in assay [3] it was 98.8%; in [4], 15.5%; in [5] it was 20.2%; in assay [6] it was 78.1%. Moreover, the growth was 20.7% in [7], 41% in assay [8], 60.6% in assay [9] and 86.4% in [10].
Regarding `COc1ccc(C2(Cl)c3ccccc3N(c3ccccc3)c3ccccc32)cc1`, the growth in assay [1] is 16.8%; in [2], 8.99% (active); in [3] it was -57% (active); in [4] it was -23.8% (active); in assay [5], -28.4% (active); in assay [6] it was 15.4%. Moreover, the growth in assay [7] is -36.6% (active); in assay [8], -20.3% (active); in assay [9], -41.5% (active); in assay [10] it was -55.1% (active).
Consider `N#CC1=C(N)Oc2ccc3ccccc3c2C1c1ccccc1Cl` (stereo not given), for which the growth in assay [1] is 73.3%; in assay [2], 13.2%; in assay [3] it was 46.2%; in [4], 51.3%; in assay [5] it was 58.7%; in assay [6], 57.7%. The growth in assay [7] is 11.7%; in assay [8] it was 35%; in assay [9], 66.7%; in assay [10], 13.4%.
As for `C/C(Cc1ccc(Cl)cc1)=C(/c1ccc(Cl)cc1)c1ccc(OCCN2CCCC2)cc1`, the growth is 87% in [1]; 15.2% in assay [2]; 77.7% in assay [3]; 89.2% in [4]; 86.3% in assay [5]; 92.4% in assay [6]. The growth is 92.9% in [7], 89.7% in assay [8], 79.7% in assay [9] and 78.2% in [10].
As for `NC1=NN(c2ccccc2)C(=O)/C1=C/c1ccc(Cl)cc1`, the growth is 107% in [1]; 102% in assay [2]; 92.4% in [3]; -99% (active) in assay [4]; 107% in assay [5]; 102% in assay [6]. In addition, the growth is 113% in assay [7], 111% in assay [8], 97.3% in [9] and 97.2% in assay [10].
For `COc1cc(-c2cc3ncccc3c3[nH]c(=O)c4cccnc4c23)cc(OC)c1OC`, the growth in [1] was 14.1%; in [2], 10.5%; in assay [3], 55.4%; in assay [4], 36.7%; in assay [5] it was -3.08% (active); in assay [6], 51.2%. The growth in assay [7] is 12.6%; in assay [8], 5.37% (active); in assay [9], 51.5%; in assay [10], 12.8%.
Regarding `C=C(C)[C@@H]1CC[C@]2(C)[C@H](CC=C3[C@@H]4CC(C)(C)CC[C@]4(C=O)CC[C@]32C)[C@@]1(C)CCCN`, the growth in [1] was 93.3%; in [2] it was 1.54% (active); in assay [3] it was 68.8%; in assay [4], 75.2%; in assay [5], 67.1%; in assay [6] it was 83.2%. The growth in [7] is 93.2%; in [8], 89.3%; in assay [9], 81%; in assay [10], 63.9%.
For `CCC(CC)C(=O)OC(C)COc1ccc(C(C)(C)C)cc1` (stereo not given), the growth was 106% in [1]; 87% in assay [2]; 94.5% in assay [3]; 108% in assay [4]; 113% in assay [5]; 99.1% in assay [6]. The growth in assay [7] is 106%; in assay [8], 109%; in assay [9] it was 66.7%; in assay [10], 96%.
Consider `Cn1cc(-c2csc(-c3cn(CCCN4CCCCC4)c4ccc(Br)cc34)n2)c2cccnc21`, for which the growth is -26.5% (active) in [1]; -63.6% (active) in assay [2]; -25.7% (active) in assay [3]; -50.7% (active) in assay [4]; 23.3% in [5]; 46.1% in assay [6]. Further, the growth in assay [7] was 31.8%; in [8], -73% (active); in [9], 68.1%; in [10], -88.1% (active).
For `Cc1cc2nc3c4cc(Cl)ccc4n(CCN(C)C)c3nc2cc1C`, the growth in assay [1] was 15.3%; in assay [2], 3.43% (active); in assay [3] it was -45.5% (active); in assay [4] it was 7.77% (active); in [5], -0.246% (active); in assay [6], 33.3%. Besides, the growth in assay [7] is 11.4%; in assay [8], 14.1%; in [9], 38.7%; in assay [10], -45.7% (active).
For the compound `CC(C)c1cc(C(=O)O)c(O)c(C(C)C)c1.CC(C)c1cc(C(=O)O)c(O)c(C(C)C)c1.[Mn]`, the growth is 108% in assay [1]; 94.8% in assay [2]; 103% in assay [3]; 103% in assay [4]; 129% in assay [5]; 96.2% in [6]. Also, the growth was 107% in assay [7], 105% in [8], 98.8% in assay [9] and 107% in [10].
For `C#CCN=C[C@]12CC[C@@H](C(=C)C)[C@@H]1[C@H]1CC[C@@H]3[C@@]4(C)CCC(=O)C(C)(C)[C@@H]4CC[C@@]3(C)[C@]1(C)CC2`, the growth in [1] is 67.9%; in assay [2] it was 28.1%; in assay [3], 81.8%; in assay [4] it was 83.8%; in assay [5], 80.3%; in assay [6], 71.3%. Also, the growth in assay [7] is 68.5%; in [8] it was 80.2%; in assay [9], 55.6%; in assay [10], 63.1%.
